Inconclusive results are not listed. The source made the active and inactive calls. Unless noted, calls come from the whole dose curve; as a rule, active = well fitted curve in the direction sought with a large enough effect; inconclusive = small, poorly fitted or top-dose-only effect, or another doubt; inactive = no such curve, though single readings can be large; an effect the other way counts as inactive or inconclusive.
Columns and labels:
[1] = target: Cytochrome P450 1A2 (Homo sapiens) (UniProt P05177); experiment: p450-cyp1a2 (AID 410; calls by dose curve; note: potency is the fitted concentration of half-maximal effect); details: recombinant CYP1A2, luciferin-ME demethylation, luminescence; series mostly up to 57 µM
Chain of Cytochrome P450 1A2 (Homo sapiens) (P05177 whole entry, looked up): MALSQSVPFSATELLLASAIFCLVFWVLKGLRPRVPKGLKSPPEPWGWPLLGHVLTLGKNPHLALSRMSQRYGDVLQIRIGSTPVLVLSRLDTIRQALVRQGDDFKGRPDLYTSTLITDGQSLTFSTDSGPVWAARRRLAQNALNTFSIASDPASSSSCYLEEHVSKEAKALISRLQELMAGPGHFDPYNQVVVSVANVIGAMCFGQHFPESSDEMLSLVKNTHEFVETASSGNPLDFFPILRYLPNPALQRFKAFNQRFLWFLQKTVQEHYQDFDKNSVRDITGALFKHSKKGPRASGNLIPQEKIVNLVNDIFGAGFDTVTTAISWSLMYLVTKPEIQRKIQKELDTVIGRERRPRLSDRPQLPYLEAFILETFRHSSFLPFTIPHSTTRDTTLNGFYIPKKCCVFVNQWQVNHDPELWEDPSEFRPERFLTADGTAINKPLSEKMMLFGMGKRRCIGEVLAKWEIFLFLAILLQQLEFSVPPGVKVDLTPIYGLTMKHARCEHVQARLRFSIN
How it was run: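 Inhibition was calculated relative to 57 uM furafylline (full inhibition). The reaction used human CYP1A2 at 20nM with Luciferin-ME at its Km, 100uM, driven by an NADPH-regenerating system for 60 min at room temperature.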

[2] = target: Glucocorticoid receptor (Homo sapiens) (UniProt P04150); experiment: GR-GFP Redistribution (AID 450;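 active = compounds whose dose series gives a full or clear partial fitted curve of increased nuclear translocation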; note: potency is the fitted concentration of half-maximal effect); details: U2OS GR-GFP nuclear translocation, laser cytometry, 2 h; series mostly up to 20.6 µM
Chain of Glucocorticoid receptor (Homo sapiens) (P04150 whole entry, looked up, the tested form may be a part): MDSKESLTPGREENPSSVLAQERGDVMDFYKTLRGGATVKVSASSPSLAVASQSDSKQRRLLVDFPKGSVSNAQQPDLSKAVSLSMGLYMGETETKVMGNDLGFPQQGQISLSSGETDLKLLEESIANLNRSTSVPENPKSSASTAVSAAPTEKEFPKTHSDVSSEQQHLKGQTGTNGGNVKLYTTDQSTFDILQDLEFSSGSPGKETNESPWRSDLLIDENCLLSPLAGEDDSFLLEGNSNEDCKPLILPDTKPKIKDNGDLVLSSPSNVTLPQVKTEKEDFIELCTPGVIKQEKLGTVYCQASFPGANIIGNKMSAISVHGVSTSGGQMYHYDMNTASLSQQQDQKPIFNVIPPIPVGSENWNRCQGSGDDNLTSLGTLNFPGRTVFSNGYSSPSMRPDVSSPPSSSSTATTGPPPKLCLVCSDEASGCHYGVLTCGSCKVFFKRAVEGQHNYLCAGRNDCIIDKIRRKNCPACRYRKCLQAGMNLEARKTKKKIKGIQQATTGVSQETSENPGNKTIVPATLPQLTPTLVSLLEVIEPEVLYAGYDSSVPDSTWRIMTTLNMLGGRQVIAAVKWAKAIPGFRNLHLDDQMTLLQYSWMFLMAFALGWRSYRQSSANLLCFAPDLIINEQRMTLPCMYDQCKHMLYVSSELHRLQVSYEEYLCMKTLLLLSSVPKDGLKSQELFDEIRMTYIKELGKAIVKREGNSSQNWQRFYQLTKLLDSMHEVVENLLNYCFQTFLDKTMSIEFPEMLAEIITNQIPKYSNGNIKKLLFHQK

[3] = target: Glucocorticoid receptor (Homo sapiens) (UniProt P04150); experiment: GR-EFC Redistribution (AID 451; calls by dose curve; note: potency is the fitted concentration of half-maximal effect); details: CHO-K1 GR-EFC translocation, beta-gal luminescence, 2 h
How it was run: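 CHO-K1 cells stably expressing nuclear-localized β-gal enzyme acceptor and GR fused C-terminally to the enzyme donor fragment; ligand-driven nuclear translocation restores β-gal by complementation. Compounds titrated up to 46 uM final, 2 h at 37 °C; luminescence read.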

[4] = target: Cytochrome P450 2D6 (Homo sapiens) (UniProt P10635); experiment: qHTS Assay for Inhibitors and Substrates of Cytochrome P450 2D6 (AID 891); details: recombinant CYP2D6, luciferin-ME EGE luminescence; series mostly up to 57.1 µM;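 note: luciferin methyl ether substrate demethylated by CYP2D6 with NADPH regeneration; nearly all actives have a fitted effect of over 60% in size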
Chain of Cytochrome P450 2D6 (Homo sapiens) (P10635 whole entry, looked up): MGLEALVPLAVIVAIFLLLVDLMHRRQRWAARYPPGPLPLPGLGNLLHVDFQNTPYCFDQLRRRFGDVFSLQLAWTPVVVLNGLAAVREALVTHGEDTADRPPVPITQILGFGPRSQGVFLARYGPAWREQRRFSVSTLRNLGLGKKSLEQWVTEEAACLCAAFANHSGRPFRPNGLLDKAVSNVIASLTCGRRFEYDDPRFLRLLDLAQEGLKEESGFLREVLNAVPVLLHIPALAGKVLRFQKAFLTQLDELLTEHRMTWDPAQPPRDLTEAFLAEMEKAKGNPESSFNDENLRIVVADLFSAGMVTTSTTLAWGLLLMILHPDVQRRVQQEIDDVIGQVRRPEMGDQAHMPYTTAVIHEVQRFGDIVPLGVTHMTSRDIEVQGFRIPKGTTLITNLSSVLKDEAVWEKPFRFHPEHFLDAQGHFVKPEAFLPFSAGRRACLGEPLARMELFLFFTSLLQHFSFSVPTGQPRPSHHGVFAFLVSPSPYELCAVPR
How it was run: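 Human CYP2D6 (5 nM) with 30 uM Luciferin-ME EGE (at Km) in 100 mM KPO4, compound preincubated 10 min, then NADPH regeneration system for 60 min at room temperature. Luciferin read by luminescence; normalized to 1.43 uM quinidine.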

[5] = target: Cytochrome P450 2C19 (Homo sapiens) (UniProt P33261); experiment: qHTS Assay for Inhibitors and Substrates of Cytochrome P450 2C19 (AID 899); details: recombinant CYP2C19, luciferin-H EGE luminescence; series mostly up to 57.1 µM; note: nearly all actives have a fitted effect of over 60% in size; note: potency is the fitted concentration of half-maximal effect
Chain of Cytochrome P450 2C19 (Homo sapiens) (P33261 whole entry, looked up): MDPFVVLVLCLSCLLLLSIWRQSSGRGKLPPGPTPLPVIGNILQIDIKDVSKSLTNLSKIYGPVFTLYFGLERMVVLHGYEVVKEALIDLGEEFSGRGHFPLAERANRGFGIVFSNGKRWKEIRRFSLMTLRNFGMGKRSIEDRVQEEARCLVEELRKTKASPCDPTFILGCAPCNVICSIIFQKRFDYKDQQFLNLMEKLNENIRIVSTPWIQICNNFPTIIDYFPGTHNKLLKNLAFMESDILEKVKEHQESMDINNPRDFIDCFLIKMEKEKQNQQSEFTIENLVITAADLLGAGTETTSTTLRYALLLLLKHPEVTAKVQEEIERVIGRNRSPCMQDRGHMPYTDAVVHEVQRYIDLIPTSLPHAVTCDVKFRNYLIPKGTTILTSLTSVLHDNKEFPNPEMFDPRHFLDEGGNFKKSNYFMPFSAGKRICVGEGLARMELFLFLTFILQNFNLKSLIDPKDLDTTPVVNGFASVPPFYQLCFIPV
How it was run: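 NADPH-dependent conversion of Luciferin-H EGE (10uM, at KM) by 5nM enzyme in 50mM KPO4, 60 min at 37C following 10 min compound preincubation. Stopped with luciferin detection buffer; luminescence read after 20 min.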

[6] = target: Mitogen-activated protein kinase 10 (Mus musculus) (UniProt Q61831); experiment: JNK3 AlphaScreen Assay (AID 530; active = well fitted curve in either direction with a large enough effect, not every such curve was filed as active;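 note: kinase came from lysate of stimulated human HepG2 cells; signal reports phosphorylation of biotinylated GST-cJun 1-79 at Ser73 with 10 µM ATP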); details: JNK3 lysate, c-Jun phosphorylation; series mostly up to 57.1 µM
How it was run: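 JNK3 came from HepG2 lysates pre-activated with IL-1beta and TNF-alpha and phosphorylated biotinylated GST-cJun (1-79) at 10 uM ATP, pH 7.6, room temperature. Compounds were titrated. AlphaScreen signal used anti-phospho-cJun (Ser73) antibody.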

[7] = target: 3',5'-cyclic-AMP phosphodiesterase 4B (Homo sapiens) (UniProt Q07343); experiment: qHTS Assay for Inhibitors of PDE-IV (AID 607; active = well fitted activation curve with a large enough effect in the main read-out, with a control signal flat, not every such curve was filed as active); details: HEK293 ACTOne CNG channel cells, membrane potential fluorescence; series mostly up to 22.9 µM
Chain of 3',5'-cyclic-AMP phosphodiesterase 4B (Homo sapiens) (Q07343 whole entry, looked up): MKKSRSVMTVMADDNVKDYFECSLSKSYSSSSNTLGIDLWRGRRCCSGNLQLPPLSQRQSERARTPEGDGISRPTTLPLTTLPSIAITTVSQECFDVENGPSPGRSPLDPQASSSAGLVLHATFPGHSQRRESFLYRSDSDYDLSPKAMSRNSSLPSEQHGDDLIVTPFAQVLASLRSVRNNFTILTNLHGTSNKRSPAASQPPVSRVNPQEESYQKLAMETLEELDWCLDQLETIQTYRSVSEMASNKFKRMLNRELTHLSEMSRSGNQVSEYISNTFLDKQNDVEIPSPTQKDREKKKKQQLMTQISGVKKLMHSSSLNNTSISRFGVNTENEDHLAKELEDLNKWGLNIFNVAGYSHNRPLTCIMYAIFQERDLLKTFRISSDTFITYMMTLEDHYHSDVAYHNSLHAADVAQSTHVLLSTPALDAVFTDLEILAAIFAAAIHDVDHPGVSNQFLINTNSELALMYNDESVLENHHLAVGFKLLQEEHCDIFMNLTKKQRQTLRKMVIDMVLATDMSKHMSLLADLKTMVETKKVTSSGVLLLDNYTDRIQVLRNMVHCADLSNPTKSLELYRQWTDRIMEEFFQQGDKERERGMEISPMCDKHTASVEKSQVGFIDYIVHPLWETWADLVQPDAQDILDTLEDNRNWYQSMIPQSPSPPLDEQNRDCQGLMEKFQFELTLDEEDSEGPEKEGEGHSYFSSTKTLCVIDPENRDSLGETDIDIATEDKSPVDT
How it was run: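 Cell-based read-out of cAMP via a modified cyclic nucleotide-gated channel and membrane potential dye (535/590 nm) in HEK293 cells expressing PDE4 endogenously. Compounds tested up to 22.9 uM final; 100 uM RO 20-1724 reference.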

[8] = target: Cytochrome P450 2C9 (Homo sapiens) (UniProt P11712); experiment: qHTS Assay for Inhibitors and Substrates of Cytochrome P450 2C9 (AID 883); details: recombinant CYP2C9, luciferin-H luminescence, 60 min; series mostly up to 57.1 µM; note: nearly all actives have a fitted effect of over 60% in size; note: potency is the fitted concentration of half-maximal effect
Chain of Cytochrome P450 2C9 (Homo sapiens) (P11712 whole entry, looked up): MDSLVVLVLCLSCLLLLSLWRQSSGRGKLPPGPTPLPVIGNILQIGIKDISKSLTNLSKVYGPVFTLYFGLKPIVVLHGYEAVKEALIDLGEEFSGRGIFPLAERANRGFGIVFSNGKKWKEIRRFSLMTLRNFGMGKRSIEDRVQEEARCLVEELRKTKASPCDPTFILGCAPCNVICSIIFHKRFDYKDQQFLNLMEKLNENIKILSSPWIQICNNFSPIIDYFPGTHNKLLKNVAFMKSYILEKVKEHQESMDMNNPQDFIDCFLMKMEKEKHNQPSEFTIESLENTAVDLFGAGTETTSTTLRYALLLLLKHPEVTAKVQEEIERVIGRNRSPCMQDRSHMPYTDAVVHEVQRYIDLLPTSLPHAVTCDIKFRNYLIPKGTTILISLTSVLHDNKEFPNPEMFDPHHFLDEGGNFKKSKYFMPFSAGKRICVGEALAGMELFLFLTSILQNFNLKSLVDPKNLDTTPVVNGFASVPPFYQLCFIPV
How it was run: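 A luminogenic readout tracked human CYP2C9 (10nM) converting deoxyluciferin (100uM, at KM) in 25mM KPO4 during 60 min at 37C with regenerated NADPH. Values normalized to 57uM sulphaphenazole as complete inhibition.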

[9] = target: Cytochrome P450 3A4 (Homo sapiens) (UniProt P08684); experiment: qHTS Assay for Activators of Cytochrome P450 3A4 (AID 885); details: recombinant CYP3A4, Luciferin-PPXE luminescence, 60 min; series mostly up to 57.1 µM; note: nearly all actives have a fitted effect of over 65% in size
Chain of Cytochrome P450 3A4 (Homo sapiens) (P08684 whole entry, looked up): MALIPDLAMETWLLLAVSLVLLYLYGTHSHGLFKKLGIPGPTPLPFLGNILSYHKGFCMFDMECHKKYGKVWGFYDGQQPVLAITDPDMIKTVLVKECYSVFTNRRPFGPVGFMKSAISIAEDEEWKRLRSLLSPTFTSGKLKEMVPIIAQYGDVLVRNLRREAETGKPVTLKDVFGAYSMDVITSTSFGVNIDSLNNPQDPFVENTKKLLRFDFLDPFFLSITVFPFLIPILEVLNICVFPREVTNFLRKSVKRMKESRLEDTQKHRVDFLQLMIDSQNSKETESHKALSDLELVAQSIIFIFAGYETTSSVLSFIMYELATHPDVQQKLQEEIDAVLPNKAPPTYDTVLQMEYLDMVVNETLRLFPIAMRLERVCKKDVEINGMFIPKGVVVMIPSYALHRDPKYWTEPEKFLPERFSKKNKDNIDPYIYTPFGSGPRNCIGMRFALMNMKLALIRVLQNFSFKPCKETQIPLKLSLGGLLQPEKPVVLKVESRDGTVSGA
How it was run: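 Signal was normalized against complete inhibition by 57 uM ketoconazole. The reaction used 20nM CYP3A4 with 25uM Luciferin-PPXE, 10-min compound preincubation and a 60-min NADPH-supported step at RT.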

[10] = target: Cytochrome P450 3A4 (Homo sapiens) (UniProt P08684); experiment: qHTS Assay for Inhibitors and Substrates of Cytochrome P450 3A4 (AID 884); details: recombinant CYP3A4, Luciferin-PPXE luminescence; series mostly up to 57.1 µM; note: potency is the fitted concentration of half-maximal effect; nearly all actives have a fitted effect of over 50% in size
How it was run: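 20 nM human CYP3A4 with 25 uM Luciferin-PPXE (at KM) in 200 mM KPO4, preincubated 10 min with compound; NADPH regeneration started a 60 min RT reaction. Luciferin detected by luminescence, normalized to 57 uM ketoconazole as full inhibition.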

[11] = target: DNA dC->dU-editing enzyme APOBEC-3G (Homo sapiens) (UniProt Q9HC16); experiment: qHTS for inhibitors of Vif-A3G interactions: Validation (AID 588379); details: Vif-A3G protein interaction assay; series mostly up to 46.1 µM
Chain of DNA dC->dU-editing enzyme APOBEC-3G (Homo sapiens) (Q9HC16 whole entry, looked up): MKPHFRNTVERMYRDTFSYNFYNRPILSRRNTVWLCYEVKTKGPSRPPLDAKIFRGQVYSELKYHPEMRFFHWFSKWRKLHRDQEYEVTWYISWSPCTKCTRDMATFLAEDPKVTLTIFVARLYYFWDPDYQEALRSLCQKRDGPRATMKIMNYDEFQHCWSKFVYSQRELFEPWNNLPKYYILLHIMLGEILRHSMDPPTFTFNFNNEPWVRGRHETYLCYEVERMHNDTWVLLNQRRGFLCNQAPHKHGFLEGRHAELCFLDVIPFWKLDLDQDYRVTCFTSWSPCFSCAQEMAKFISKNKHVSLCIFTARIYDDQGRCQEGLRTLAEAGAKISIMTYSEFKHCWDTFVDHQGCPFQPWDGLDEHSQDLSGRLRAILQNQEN
How it was run: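 HeLa cells stably expressing Vif and A3G-eYFP, 700 cells/well, incubated overnight at 37 deg C, then exposed to compound overnight at 37 deg C. Inhibition of Vif-mediated degradation read as increased yellow fluorescence (Ex 488/Em 500-530) by laser-scanning cytometry.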

Measured: Potency

COc1ccc([C@@H]2OC[C@]3(COC(C)=O)[C@H](C)C=C(C)[C@@H]2[C@H]3C)cc1
inactive: [2] > 46 µM | [3] > 46 µM | [4]
active: [1] 15.8 µM | [5] 6.31 µM

CC(C)[C@@H](CC(=O)N[C@@H]1CCNC[C@H]1C(=O)N[C@H](CC(=O)N[C@@H](CCC(=O)O)CC(=O)O)Cc1c[nH]c2ccccc12)NC(=O)C[C@H](Cc1ccccc1)NC(=O)[C@@H]1CCCC[C@H]1N
active: [1] 31.6 µM
inactive: [3] > 46 µM | [6] | [7] | [8] | [4] | [5]

O=c1c(O)c(-c2ccc(O)c(O)c2)oc2ccccc12
active: [1] 0.251 µM
inactive: [2] > 46 µM | [3] > 46 µM | [9]

CC(C)[C@@H](CC(=O)N[C@@H]1CCNC[C@H]1C(=O)N[C@H](CC(=O)N[C@@H](CCC(=O)O)CC(=O)O)Cc1ccccc1)NC(=O)C[C@H](Cc1c[nH]c2ccccc12)NC(=O)[C@@H]1CCCC[C@H]1N
active: [1] 39.8 µM
inactive: [3] > 46 µM | [6] | [7] | [8] | [4] | [5]

O=c1ccn([C@H]2O[C@H](CO)[C@@H](O)[C@@H]2O)c(=O)[nH]1
inactive: [1] | [2] > 46 µM | [6] | [7] | [4] | [5]

CC(C)[C@@H](CC(=O)N[C@@H]1CCNC[C@H]1C(=O)N[C@H](CC(=O)N[C@@H](CCC(=O)O)CC(=O)O)Cc1ccccc1)NC(=O)C[C@H](Cc1c[nH]c2ccccc12)NC(=O)[C@@H]1CNCC[C@H]1N
inactive: [1] | [3] > 46 µM | [6] | [7] | [8] | [4] | [5]

CC(C)[C@@H](CC(=O)N[C@@H]1CCNC[C@H]1C(=O)N[C@H](CC(=O)N[C@@H](CCC(=O)O)CC(=O)O)Cc1c[nH]c2ccccc12)NC(=O)C[C@H](CO)NC(=O)[C@@H]1CCCC[C@H]1N
inactive: [1] | [3] > 46 µM | [6] | [7] | [8] | [4] | [5]

CC(C)[C@@H](CC(=O)N[C@@H]1CCCC[C@H]1C(=O)N[C@H](CC(=O)N[C@@H](CCC(=O)O)CC(=O)O)Cc1c[nH]c2ccccc12)NC(=O)C[C@H](Cc1ccccc1)NC(=O)[C@@H]1CNCC[C@H]1N
inactive: [1] | [3] > 46 µM | [6] | [7] | [8] | [4] | [5]

COc1ccc2oc(-c3ccccc3)c(OC)c(=O)c2c1
inactive: [3] > 46 µM | [6] | [7] | [9] | [11]
active: [1] 0.501 µM | [8] 25.1 µM | [10] 31.6 µM

C/C(=C\COc1cc(=O)[nH]c2ccccc12)CC[C@@H](O)C(C)(C)O
inactive: [2] > 46 µM | [6] | [7] | [8] | [4] | [5]
active: [1] 20 µM

CC(C)C[C@@H](CC(=O)N[C@@H](CCC(=O)O)CC(=O)O)NC(=O)[C@@H]1CNCC[C@H]1NC(=O)C[C@H](CCCN)NC(=O)C[C@H](Cc1ccccc1)NC(=O)[C@@H]1CNCC[C@H]1N
inactive: [3] > 46 µM | [6] | [7] | [8] | [4] | [5]
active: [1] 31.6 µM

CC(C)[C@@H](CC(=O)N[C@@H]1CCCC[C@H]1C(=O)N[C@H](CC(=O)N[C@@H](CCC(=O)O)CC(=O)O)Cc1c[nH]c2ccccc12)NC(=O)C[C@H](Cc1c[nH]c2ccccc12)NC(=O)[C@@H]1CCCC[C@H]1N
inactive: [1] | [3] > 46 µM | [6] | [7] | [8] | [4] | [5]

NCCC[C@@H](CC(=O)N[C@@H]1CCCC[C@H]1C(=O)N[C@H](CC(=O)N[C@@H](CCC(=O)O)CC(=O)O)Cc1c[nH]c2ccccc12)NC(=O)C[C@H](Cc1c[nH]c2ccccc12)NC(=O)[C@@H]1CNCC[C@H]1N
inactive: [1] | [3] > 46 µM | [6] | [7] | [8] | [4] | [5]

CC(C)C[C@@H](CC(=O)N[C@@H](CCC(=O)O)CC(=O)O)NC(=O)[C@@H]1CNCC[C@H]1NC(=O)C[C@H](CCCN)NC(=O)C[C@H](CO)NC(=O)[C@@H]1CNCC[C@H]1N
inactive: [1] | [3] > 46 µM | [6] | [7] | [4]

Reference: PubChem BioAssay (NCATS)
